# Measurements from PubChem BioAssay (NCI).
# About 79,000 compounds went through this panel and 15% of them were active in at least one assay; those are over-represented in the sample as a whole. Unmarked numbers belong to inactive results. Calls of active or inactive are those of the source. Rule as the data show it: active = growth inhibition above about 70%; inactive = the rest.
# How the values were obtained:
# [1] = NCI Yeast Anticancer Drug Screen. Data for the rad50 strain (AID 155);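 also: 0% = growth of vehicle-only cultures of the same strain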; details: S. cerevisiae rad50 strain growth inhibition, hits give high values
# In short: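 Cells are treated with compound, grown, and their growth is then scored against vehicle-only cultures of the same repair-deficient yeast strain.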
# [2] = NCI Yeast Anticancer Drug Screen. Data for the mec2-1 strain (AID 157); details: S. cerevisiae mec2-1 strain, hits give high values
# In short: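 Readout is yeast growth inhibition, normalised to vehicle-treated controls, in the mec2-1 strain exposed to compound.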
# [3] = NCI Yeast Anticancer Drug Screen. Data for the sgs1 mgt1 strain (AID 161);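 also: 0% = growth of cultures given vehicle only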; details: S. cerevisiae sgs1 mgt1 strain, hits give high values
# In short: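 Compounds are added to genetically altered yeast, and growth is compared with cultures given vehicle alone to give percent inhibition.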
# [4] = NCI Yeast Anticancer Drug Screen. Data for the cln2 rad14 strain (AID 165);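 also: 0% = growth equal to vehicle treated cultures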; details: S. cerevisiae cln2 rad14 strain, hits give high values
# In short: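 Relative to vehicle controls, growth inhibition of compound-treated cln2 rad14 yeast was recorded.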
# [5] = NCI Yeast Anticancer Drug Screen. Data for the bub3 strain (AID 167); details: S. cerevisiae bub3 mutant strain, hits give high values
# In short: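 Part of a panel of yeast mutants defective in DNA damage repair or cell cycle regulation. Each strain is grown with compound, and inhibition is calculated relative to solvent-treated cultures.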
# [6] = NCI Yeast Anticancer Drug Screen. Data for the mlh1 rad18 strain (AID 175); details: S. cerevisiae mlh1 rad18 strain growth inhibition, hits give high values
# In short: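 Test agents were incubated with a yeast strain of defined genotype (DNA damage repair defect). Inhibition of growth was derived by comparison with vehicle-exposed cultures.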
# [7] = at 5.0 µM (retest, dose inferred, filed as 0.5)
# [8] = at 50.0 µM (retest, dose inferred, filed as 5.0)
Compound,"growth inhibition [1, 7]","growth inhibition [1, 8]",growth inhibition ([1]; at 50.0 µM),"growth inhibition [2, 7]","growth inhibition [2, 8]",growth inhibition ([2]; at 50.0 µM),"growth inhibition [3, 7]","growth inhibition [3, 8]",growth inhibition ([3]; at 50.0 µM),"growth inhibition [4, 7]","growth inhibition [4, 8]",growth inhibition ([4]; at 50.0 µM),"growth inhibition [5, 7]","growth inhibition [5, 8]",growth inhibition ([5]; at 50.0 µM),"growth inhibition [6, 7]","growth inhibition [6, 8]",growth inhibition ([6]; at 50.0 µM)
CC(Cl)C(=O)Nc1cc2ccccc2oc1=O (stereo not given),-7%,9%,10.7%,-3%,7%,6.15%,6%,4%,9.2%,10%,-1%,0.35%,-5%,-2%,2.45%,-21%,-3%,-11.2%
CCCCCCCC/C=C\CCCCCCCC(=O)NCCN(C)C,-1%,99% (active),99.3% (active),5%,100% (active),99.4% (active),33%,99% (active),99.5% (active),2%,99% (active),68.2%,2%,99% (active),97.2% (active),22%,99% (active),99.5% (active)
O=C(Oc1c(Cl)cc(Cl)c(Cl)c1Cl)Oc1c(Cl)cc(Cl)c(Cl)c1Cl,4%,1%,-1.15%,5%,4%,15.2%,6%,-11%,0.3%,6%,-11%,6.85%,4%,0%,70% (active),1%,-1%,0.15%
Cn1ncc2c(Nc3cccc(Cl)c3)nc(Nc3cccc(Cl)c3)nc21,47%,97% (active),96% (active),18%,98% (active),94.2% (active),27%,98% (active),96.2% (active),11%,97% (active),95.4% (active),-7%,98% (active),94.2% (active),32%,97% (active),95.7% (active)
CCCCCCCCCCCC(=O)OCCN(CC)CC,3%,99% (active),95.8% (active),-1%,99% (active),98.6% (active),4%,99% (active),65.5%,0%,99% (active),97.9% (active),-3%,98% (active),93.2% (active),-2%,99% (active),98% (active)
CC1OC(Oc2c(-c3ccc(O)c(O)c3O)oc3cc(O)ccc3c2=O)C(O)C(O)C1O (stereo not given),-4%,-2%,14.4%,-10%,-5%,9.6%,-5%,8%,17.6%,3%,-6%,2.9%,-3%,-3%,-12.7%,-5%,-8%,27.8%
COC(C)(C)[C@@H]1CCCN1C1=C(C)C(=O)OC1,97% (active),99% (active),46.6%,85% (active),99% (active),69.3%,61%,99% (active),78.5% (active),43%,99% (active),24.6%,89% (active),99% (active),46.6%,90% (active),99% (active),75.8% (active)
COc1ccc(C(=O)[O][Sn]([c]2ccccc2)([c]2ccccc2)[c]2ccccc2)c(OC)c1OC,100% (active),99% (active),98.7% (active),100% (active),100% (active),99.1% (active),99% (active),99% (active),98.8% (active),99% (active),99% (active),88.2% (active),100% (active),100% (active),98.9% (active),99% (active),99% (active),98.4% (active)
COc1cc2c(c(C)c1O)[C@H]1COc3ccccc3[C@H]1O2,-24%,-9%,75.2% (active),-38%,-9%,77.8% (active),17%,13%,89.9% (active),10%,11%,57%,10%,61%,83.9% (active),-22%,10%,65.5%
O=C1OC(c2ccc(O)cc2)Sc2ccccc21 (stereo not given),6%,66%,81.1% (active),38%,83% (active),74.2% (active),-43%,40%,49.8%,3%,24%,-22.5%,-1%,29%,3.9%,8%,56%,40%
NNc1cccc(C(F)(F)F)c1,19%,90% (active),83.7% (active),-41%,54%,79.5% (active),-16%,28%,88.5% (active),13%,55%,50.1%,-1%,97% (active),88% (active),34%,93% (active),83.5% (active)
CCN=C(N)Nc1nc(-c2ccc(Cl)cc2)cs1,10%,99% (active),98.8% (active),0%,99% (active),96.8% (active),8%,99% (active),91.8% (active),9%,99% (active),76.3% (active),7%,98% (active),96.3% (active),9%,99% (active),96.8% (active)
COc1ccc(N2C(=O)C(=O)C(C(C)=O)C2=O)cc1 (stereo not given),-1%,0%,99.2% (active),-2%,6%,99.3% (active),1%,2%,99.4% (active),-4%,7%,99% (active),1%,3%,99.3% (active),-8%,4%,99.2% (active)
CN(C)c1ccc(/C=N/N=C(/C#N)[S][Sn]([S]/C(C#N)=N/N=C/c2ccc(N(C)C)cc2)([c]2ccccc2)[c]2ccccc2)cc1,7%,95% (active),98.3% (active),1%,96% (active),96.5% (active),10%,92% (active),97.7% (active),0%,89% (active),95.9% (active),-19%,98% (active),95.7% (active),5%,96% (active),97.4% (active)
O=C(O)c1ccccc1-c1c2ccc(=O)c(Br)c-2oc2c(Br)c(O)ccc12,13%,93% (active),87.5% (active),42%,99% (active),98% (active),33%,98% (active),99.5% (active),14%,96% (active),97.5% (active),-1%,96% (active),96.4% (active),49%,97% (active),97.8% (active)
CC(C)CCOc1ccc(/C=C\C(=O)O)cc1,3%,30%,61.1%,-2%,41%,81.5% (active),-3%,38%,30.1%,-1%,87% (active),93.9% (active),1%,54%,71% (active),6%,43%,75% (active)
NNc1ccccc1[N+](=O)[O-],8%,80% (active),89% (active),8%,84% (active),89.2% (active),-2%,62%,84.6% (active),24%,82% (active),77.2% (active),6%,98% (active),88.5% (active),-11%,96% (active),83.3% (active)
CCOC(=O)C(Br)c1nc2ccccc2[nH]c1=O (stereo not given),2%,73% (active),68.3%,-10%,81% (active),74.2% (active),2%,96% (active),49.1%,2%,49%,28.7%,-7%,86% (active),81.6% (active),-5%,98% (active),92.2% (active)
Cc1cc(C(O)(c2cc(C)c(O)c(C(=O)O)c2)c2cc(C)c(O)c(C(=O)O)c2)cc(C(=O)O)c1O,2%,-5%,12.4%,2%,-11%,-18%,0%,1%,5.35%,6%,-5%,21.9%,-43%,-3%,-11.7%,2%,-9%,10.3%
N/C(=N\N=C/c1ccc(O)c(O)c1O)NO,-2%,26%,41.1%,5%,21%,17.8%,-7%,8%,28.5%,-2%,-6%,17.7%,-4%,-3%,4.2%,-5%,7%,64.7%
